This is part of a sample that, as a whole, favours compounds with a hit. Of some 83,000 tested, about 20% had one in any assay.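 Percent growth is the endpoint: 0 to 100 indicates growth inhibition (40 means 60% inhibition), 0 means no net growth, and negative values indicate cell death.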 Values without a mark were called inactive. Activity calls are given as the source filed them. The calls were made as follows: active = growth percent below 10; inactive = the rest.
Assays:
Assay in all cases: NCI-60 one-dose screen, 48 h (100 = growth as untreated, 0 = no growth, -100 = all killed)
Settings in all cases: 10 µM unless noted
T-47D breast = system: T-47D breast
BT-549 breast = system: BT-549 breast
MDA-MB-435 melanoma = system: MDA-MB-435 melanoma
SW-620 colon = system: SW-620 colon
MCF7 breast = system: MCF7 breast
HCT-116 colon = system: HCT-116 colon
HCC-2998 colon = system: HCC-2998 colon
KM12 colon = system: KM12 colon

Row | SMILES | growth (T-47D breast) | growth (BT-549 breast) | growth (MDA-MB-435 melanoma) | growth (SW-620 colon) | growth (MCF7 breast) | growth (HCT-116 colon) | growth (HCC-2998 colon) | growth (KM12 colon)
1 | O=C(NCCN1CCOCC1)OCc1ccc2c(Cl)cc(Cl)c(O)c2n1 | 74.8% | 83% | 65.8% | 87.6% | 51% | 39.1% | 83.5% | 53.2%
2 | C#Cc1cccc(NC(=O)C2CCCCN2C(=O)CCl)c1 (configuration not stated) | -4.16% [8.25 µM] (active) | -55.9% [8.25 µM] (active) | -57.3% [8.25 µM] (active) | -59.9% [8.25 µM] (active) | -7.64% [8.25 µM] (active) | -30.7% [8.25 µM] (active) | -18.7% [8.25 µM] (active) | -34.2% [8.25 µM] (active)
3 | CC(C)(C)OC(=O)CN1CCc2c(sc3ncnc(N4CCN(c5ccc(F)cc5)CC4)c23)C1 | 63.9% | 76.1% | 93.3% | 77.7% | 90.6% | 87.3% | 100% | 83%
4 | CC(=O)c1sc(-c2ccc(F)cc2)cc1O | 98.4% | 93.8% | 96.1% | 106% | 94.5% | 95.3% | 103% | 95.6%
5 | COc1ccc(C=Nc2c(C(=O)Nc3cccc(Cl)c3C)sc3nc(C)c(C(=O)/C=C/c4ccc(OC)cc4)cc23)cc1 | 24.3% | 40% | -65.8% (active) | 12.4% | 11.8% | 23% | 57.6% | 12.4%
6 | COC(=O)[C@]1(C)CCC[C@]2(C)[C@H]3C[C@@H]4[C@H]5[C@@H]6CC/C(=N\OCC/C(N)=N/O)[C@H]5[C@@]3(CC[C@H]21)CC4(C(C)C)O6 | 50% | 74.9% | 82.9% | 64.3% | 55.9% | 52.6% | 90.4% | 76%
7 | COc1cc(OC)c2c(=O)c3c(CC=C(C)C)cc(OC)c(O)c3oc2c1 | 57.7% | 77.5% | 53.9% | 99.7% | 78.5% | 81.6% | 106% | 66.4%
8 | O=C(Nc1cccnc1Nc1ccc(Cl)cc1)c1cn(Cc2cccc(Oc3ccccc3)c2)nn1 | 48.1% | 52.2% | -30.2% (active) | 36.5% | 19.6% | 23.4% | 63.9% | 31.8%
9 | O=C(CSc1nnnn1-c1ccccc1)Nc1ccc(Oc2ccccc2)cc1 | 90.9% | 112% | 106% | 98.9% | 102% | 104% | 100% | 99.4%
10 | CC(C)(C)c1ccc(C(=O)N/N=C/c2ccc(O)cc2O)cc1 | 33.1% | 32% | 34.3% | 30% | 8.44% (active) | 23.4% | 19.4% | 12.5%
11 | Clc1cccc(C2Cc3cnccc3-c3[nH]c4ccncc4c32)c1 (configuration not stated) | 34.4% | 50.1% | 39.5% | 44.7% | 20.4% | 32.5% | 76.7% | 44.3%
12 | COc1cc(/C=C/C(=O)c2cccc(-n3cc(-c4ccc(Cl)cc4)[nH]c3=O)c2)ccc1O | 62.2% | 26.3% | 21.4% | 16% | 9.8% (active) | 21.5% | 66.8% | 6.79% (active)
13 | COC1C(O)CC(OC2CC(OC3CC(O[C@@H]4C(=O)c5c(cc6cc(OC7CC(OC8CC(O)C(O)C(C)O8)C(O)C(C)O7)c(C)c(O)c6c5O)CC4[C@H](OC)C(=O)C(C)=O)OC(C)C3O)OC(C)C2O)OC1C (some centres not stated) | -4.93% (active) | -18.8% (active) | -74.8% (active) | 8.3% (active) | 3.16% (active) | 4.47% (active) | -14.3% (active) | 13%
14 | Cc1cc(C)c2c(c1)N(C)c1ncnc(-n3c(C)nc4cc(C)ccc43)c1CC2C (configuration not stated) | 48.9% | 59.2% | 2.51% (active) | 19.6% | 18.7% | 17.4% | 76.1% | 38.7%
15 | COc1cc2c(cc1OCCCN1CCN(C(=S)SCCC(C#N)(c3ccccc3)c3ccccc3)CC1)N=C[C@@H]1CCCN1C2=O | -50.5% (active) | -89.7% (active) | -15.2% (active) | -100% (active) | -86.1% (active) | -93.5% (active) | -86.8% (active) | -75.1% (active)
16 | Cc1nc(N/N=C/c2cn(-c3ccccc3)nc2-c2cc3ccccc3oc2=O)sc1N=Nc1ccccc1 | 83.2% | 78.3% | 3.67% (active) | 78.8% | 68.3% | 87.4% | 104% | 63.7%
17 | CC(=O)Nc1sc2c(c1-c1nc3ccccc3s1)CNC2 | 4.49% (active) | 58.1% | 29.7% | 18.8% | 5.45% (active) | 18.8% | 33.6% | 22.8%
18 | CNC(=O)NCC1OC(n2cnc3c(NC(=O)Nc4ccccc4)ncnc32)C2OC(=O)CC12 (configuration not stated) | 91.6% | 100% | 101% | 106% | 97.9% | 98.7% | 93.1% | 106%
19 | O=C(Cc1ccc(/C=C/C(=O)c2ncc[nH]2)cc1)Nc1cc(F)c(F)c(F)c1 | 49.9% | 66.7% | 51.2% | 13.1% | 10.4% | 15.8% | 75.2% | 24.7%
20 | CC/C(=C(/c1ccc(O)cc1)c1ccc(OCCN2CCCCC2)cc1)c1ccc(OC)cc1 | 43.4% | 79.2% | 13.2% | 73.5% | 11.5% | 27.9% | 87.2% | 52.4%
21 | ClC(Cl)c1nc(-c2ccccc2)n2nc(-c3ccccc3)cc2n1 | 28.5% | 77.2% | 12% | -35.3% (active) | 3.37% (active) | 4.82% (active) | -82.1% (active) | -32% (active)
22 | Fc1cccc(-c2nc(-c3c[nH]c4ncccc34)cs2)c1 | 40.5% [100 µM] | 65.6% [100 µM] | 50.4% [100 µM] | 56% [100 µM] | 44.6% [100 µM] | 33.8% [100 µM] | 89% [100 µM] | 56.6% [100 µM]
23 | COc1cc(Cc2cc(-c3ccccc3)nn(Cc3ccccc3)c2=O)cc(OC)c1OC | 6.19% (active) | 53.8% | 44.9% | 50.1% | 24.5% | 23.3% | 64.2% | 32.9%
24 | Cc1ccc(C2CC(c3cccc(Nc4ccncc4)c3)=Nc3c(N)nc(N)nc3N2)cc1 (configuration not stated) | 89% | 114% | 21.7% | 30.4% | 37.7% | 22.3% | 62.4% | 51.7%
25 | O=C1C(Cl)=C(Nc2ccccc2)C(=O)c2ccccc21 | -2.5% (active) | -94.7% (active) | -97.7% (active) | -72% (active) | -58% (active) | -96.2% (active) | -15.6% (active) | 46.9%
26 | COc1ccc(Oc2ccc(/C=C/C(=O)c3ccc(OC)c(OC)c3)cc2)cc1 | 60.8% | 85.3% | 90.3% | 83.9% | 56.3% | 69.3% | 104% | 79%
27 | CCn1cc(C(=O)N/N=C/c2ccccc2)c(=O)c2cc(F)c(N3CCNC(C)C3)c(F)c21 (configuration not stated) | 63.6% | 77.8% | -88.1% (active) | -81.1% (active) | -84.4% (active) | 57.6% | -82.9% (active) | -89.4% (active)
28 | CS(=O)(=O)c1ccc(-c2nc3ccccc3n2CC(=O)N/N=C/c2ccccc2)cc1 | 82.4% | 95.9% | 97.2% | 103% | 89.3% | 81% | 98.9% | 107%
29 | O=C(O)c1cn(C2CC2)c2cc(N3CCN(C(=O)N4CCOCC4)CC3)c(F)cc2c1=O | 110% | 95.7% | 105% | 112% | 103% | 110% | 107% | 104%
